Activity calls are given as the source filed them. How the source made its calls: active means hit-call score of the fitted dose curve at least 0.9, where 1 is the maximum; inactive means score below 0.9.
Legend:
Conditions in all cases: mRNA level, 48 h; actives raise or lower the signal
[1] = read-out: Forkhead box O1 (FOXO1), FOXO1 (gene 2308); test: LTEA_HepaRG_FOXO1: Life Technologies and Expression Analysis (LTEA) Assay for Forkhead box O1 (FOXO1) using HepaRG (AID 2283456)
Outline: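 HepaRG, 48 h exposure, 8-pt half-log series from 100 uM in 0.5% DMSO, duplicates; Fluidigm qRT-PCR mRNA, housekeeping-normalised; bidirectional fit vs DMSO baseline.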

[2] = read-out: growth arrest and DNA damage 45 (GADD45A), GADD45A (gene 1647); test: LTEA_HepaRG_GADD45A: Life Technologies and Expression Analysis (LTEA) Assay for growth arrest and DNA damage 45 (GADD45A) using HepaRG (AID 2283458)
Outline: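 HepaRG, 48 h exposure, 8 conc. (top 100 uM, half-log steps), 0.5% DMSO vehicle, duplicates. Read-out: qRT-PCR mRNA level, housekeeping-normalized (ACTB/GAPDH/POLR2A). Curves fit bidirectionally vs DMSO baseline.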

[3] = read-out: Forkhead box O3 (FOXO3), FOXO3 (gene 2309); test: LTEA_HepaRG_FOXO3: Life Technologies and Expression Analysis (LTEA) Assay for Forkhead box O3 (FOXO3) using HepaRG (AID 2283459)
Outline: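 qRT-PCR readout of FOXO3 transcript, normalized to three housekeeping genes (ACTB, GAPDH, POLR2A); gain or loss fitted against 0.5% DMSO vehicle. HepaRG cells, 48 h chemical exposure, 8-point half-log series, top 100 uM.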

[4] = read-out: ABC Transporter (ABCB1), ABCB1 (gene 5243); test: LTEA_HepaRG_ABCB1: Life Technologies and Expression Analysis (LTEA) Assay for ABC Transporter (ABCB1) using HepaRG (AID 2283460)
Outline: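 HepaRG, 48 h exposure, 8-pt half-log series from 100 uM, 0.5% DMSO vehicle, duplicates. Readout: ABCB1 transcript by Fluidigm TaqMan qRT-PCR, housekeeping-normalized; bidirectional curve fit vs DMSO baseline.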

[5] = read-out: growth arrest and DNA damage 45 (GADD45B), GADD45B (gene 4616); test: LTEA_HepaRG_GADD45B: Life Technologies and Expression Analysis (LTEA) Assay for growth arrest and DNA damage 45 (GADD45B) using HepaRG (AID 2283461)
Outline: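 HepaRG, ~100,000 cells/well, 48 h plating; serum-free induction medium; cpd 100 uM top, half-log x8, 0.5% DMSO, duplicate, 48 h; lysis in RLT, RNA isolation, qRT-PCR; norm ACTB/GAPDH/POLR2A; bidirectional fit vs DMSO.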

[6] = read-out: ABC Transporter (ABCC3), ABCC3 (gene 8714); test: LTEA_HepaRG_ABCC3: Life Technologies and Expression Analysis (LTEA) Assay for ABC Transporter (ABCC3) using HepaRG (AID 2283462)
Outline: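 Human HepaRG, 48 h dosing, 8-pt half-log series from 100 uM, 0.5% DMSO vehicle, duplicates. ABCC3 mRNA by TaqMan qRT-PCR, housekeeping-normalized; bidirectional curve fit vs DMSO.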

[7] = read-out: ABC Transporter (ABCC2), ABCC2 (gene 1244); test: LTEA_HepaRG_ABCC2: Life Technologies and Expression Analysis (LTEA) Assay for ABC Transporter (ABCC2) using HepaRG (AID 2283464)
Outline: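 HepaRG, 48 h post-plating; serum-free induction medium; cpd 8-pt, 100 uM top, half-log, 0.5% DMSO, duplicate, 48 h. Readout: ABCC2 mRNA by qRT-PCR, norm. ACTB/GAPDH/POLR2A. Bidirectional fit vs DMSO baseline.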

[8] = read-out: Broad substrate specificity ATP-binding cassette transporter ABCG2 (Homo sapiens) (UniProt Q9UNQ0); test: LTEA_HepaRG_ABCG2: Life Technologies and Expression Analysis (LTEA) Assay for ABC Transporter (ABCG2) using HepaRG (AID 2283465)
Outline: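 HepaRG, 48 h exposure, 8-pt half-log series from 100 uM, 0.5% DMSO vehicle, duplicates. Readout: ABCG2 transcript by qRT-PCR (Fluidigm array), housekeeping-normalized; bidirectional curve fit relative to DMSO baseline.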

[9] = read-out: ATP-citrate lyase (ACLY), ACLY (gene 47); test: LTEA_HepaRG_ACLY: Life Technologies and Expression Analysis (LTEA) Assay for ATP-citrate lyase (ACLY) using HepaRG (AID 2283466)
Outline: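 qRT-PCR readout of ACLY transcript after 48 h chemical treatment of HepaRG cells; expression normalized to three housekeeping genes. Eight-point half-log series, highest 100 uM, 0.5% DMSO vehicle. Gain or loss fitted against DMSO baseline.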

[10] = read-out: Peroxisomal acyl-coenzyme A oxidase 1 (ACOX1) gene, ACOX1 (gene 51); test: LTEA_HepaRG_ACOX1: Life Technologies and Expression Analysis (LTEA) Assay for Peroxisomal acyl-coenzyme A oxidase 1 (ACOX1) gene using HepaRG (AID 2283467)
Outline: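 HepaRG, 48 h chemical exposure, 8-pt half-log series from 100 uM top, 0.5% DMSO vehicle, duplicates. Readout: ACOX1 mRNA by Fluidigm qRT-PCR, housekeeping-normalized; bidirectional fit vs DMSO baseline.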

[11] = read-out: Alkaline Phosphatase, Placental (ALPP) gene, ALPP (gene 250); test: LTEA_HepaRG_ALPP: Life Technologies and Expression Analysis (LTEA) Assay for Alkaline Phosphatase, Placental (ALPP) gene using HepaRG (AID 2283468);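 on AC50: differentiated human HepaRG liver cells in serum-free induction medium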
Outline: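 HepaRG, 48 h plating then 48 h dosing, serum-free induction medium, 0.5% DMSO. 8 conc, half-log, max 100 uM, duplicates. Endpoint: ALPP transcript by qRT-PCR, housekeeping-normalized; gain or loss fitted vs DMSO.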

[12] = read-out: Bcl-2 (BAD) gene, BAD (gene 572); test: LTEA_HepaRG_BAD: Life Technologies and Expression Analysis (LTEA) Assay for Bcl-2 (BAD) gene using HepaRG (AID 2283469)
Outline: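 HepaRG, 48 h exposure, 8-pt half-log curve from 100 uM in 0.5% DMSO, duplicates. Readout: TaqMan qRT-PCR for BAD mRNA, housekeeping-normalised (ACTB/GAPDH/POLR2A); gain or loss fitted against DMSO baseline.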

[13] = read-out: Bcl-2 (BAX) gene, BAX (gene 581); test: LTEA_HepaRG_BAX: Life Technologies and Expression Analysis (LTEA) Assay for Bcl-2 (BAX) gene using HepaRG (AID 2283470)
Outline: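 qRT-PCR read-out of BAX mRNA, normalized to three housekeeping genes, after 48 h chemical exposure of human HepaRG cells in serum-free induction medium; eight-point half-log series, top 100 uM, 0.5% DMSO vehicle; bidirectional fit versus DMSO.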

[14] = read-out: Alpha-fetoprotein (AFP) gene, AFP (gene 174); test: LTEA_HepaRG_AFP: Life Technologies and Expression Analysis (LTEA) Assay for Alpha-fetoprotein (AFP) gene using HepaRG (AID 2283472)
Outline: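 qRT-PCR (Fluidigm TaqMan) readout of AFP transcript, normalized to three housekeeping genes, fitted bidirectionally against 0.5% DMSO baseline. HepaRG cells received chemicals for 48 h in serum-free induction medium, top concentration 100 uM, half-log steps.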

BCL2L11 (gene 10018) = test: LTEA_HepaRG_BCL2L11: Life Technologies and Expression Analysis (LTEA) Assay for Bcl-2 (BCL2L11) gene using HepaRG (AID 2283473)
Outline: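 Read-out is BCL2L11 transcript level by qRT-PCR, normalized to three housekeeping genes and fitted bidirectionally against 0.5% DMSO vehicle. HepaRG cells received chemicals for 48 h in serum-free induction medium, 100 uM down in half-log dilutions.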

[15] = read-out: Apolipoprotein A-V (APOA5) gene, APOA5 (gene 116519); test: LTEA_HepaRG_APOA5: Life Technologies and Expression Analysis (LTEA) Assay for Apolipoprotein A-V (APOA5) gene using HepaRG (AID 2283474)
Outline: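 Readout is APOA5 transcript level by qRT-PCR on Fluidigm dynamic arrays, normalized to three housekeeping genes. HepaRG cultures received chemicals for 48 h at up to 100 uM (half-log steps, 0.5% DMSO), with gain or loss scored relative to DMSO.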

[16] = read-out: Apoptosis regulator Bcl-2 (Homo sapiens) (UniProt P10415); test: LTEA_HepaRG_BCL2: Life Technologies and Expression Analysis (LTEA) Assay for Bcl-2 gene using HepaRG (AID 2283475)
Outline: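 qRT-PCR read-out (Fluidigm TaqMan) of BCL2 transcript, normalised to three housekeeping genes, after 48 h chemical exposure of HepaRG cells; 8-point half-log series, top 100 uM, 0.5% DMSO vehicle. Gain or loss of signal fitted relative to DMSO baseline.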

[17] = read-out: adenosine kinase (ADK) gene, ADK (gene 132); test: LTEA_HepaRG_ADK: Life Technologies and Expression Analysis (LTEA) Assay for adenosine kinase (ADK) gene using HepaRG (AID 2283471)
Outline: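 Differentiated HepaRG cells dosed 48 h in serum-free induction medium, 0.5% DMSO vehicle, eight half-log concentrations from 100 uM, in duplicate. ADK mRNA by TaqMan qRT-PCR normalised to ACTB, GAPDH, POLR2A; bidirectional fit versus DMSO.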

Measured: AC50

Apoptosis regulator Bcl-2 (Homo sapiens), sequence (P10415 whole entry, looked up): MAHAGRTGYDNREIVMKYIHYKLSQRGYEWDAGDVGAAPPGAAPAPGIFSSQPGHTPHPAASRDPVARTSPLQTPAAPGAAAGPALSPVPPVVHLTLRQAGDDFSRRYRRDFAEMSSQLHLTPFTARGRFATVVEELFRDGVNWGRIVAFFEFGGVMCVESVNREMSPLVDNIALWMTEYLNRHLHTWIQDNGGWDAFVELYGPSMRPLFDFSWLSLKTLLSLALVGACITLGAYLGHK
Broad substrate specificity ATP-binding cassette transporter ABCG2 (Homo sapiens), sequence (Q9UNQ0 whole entry, looked up): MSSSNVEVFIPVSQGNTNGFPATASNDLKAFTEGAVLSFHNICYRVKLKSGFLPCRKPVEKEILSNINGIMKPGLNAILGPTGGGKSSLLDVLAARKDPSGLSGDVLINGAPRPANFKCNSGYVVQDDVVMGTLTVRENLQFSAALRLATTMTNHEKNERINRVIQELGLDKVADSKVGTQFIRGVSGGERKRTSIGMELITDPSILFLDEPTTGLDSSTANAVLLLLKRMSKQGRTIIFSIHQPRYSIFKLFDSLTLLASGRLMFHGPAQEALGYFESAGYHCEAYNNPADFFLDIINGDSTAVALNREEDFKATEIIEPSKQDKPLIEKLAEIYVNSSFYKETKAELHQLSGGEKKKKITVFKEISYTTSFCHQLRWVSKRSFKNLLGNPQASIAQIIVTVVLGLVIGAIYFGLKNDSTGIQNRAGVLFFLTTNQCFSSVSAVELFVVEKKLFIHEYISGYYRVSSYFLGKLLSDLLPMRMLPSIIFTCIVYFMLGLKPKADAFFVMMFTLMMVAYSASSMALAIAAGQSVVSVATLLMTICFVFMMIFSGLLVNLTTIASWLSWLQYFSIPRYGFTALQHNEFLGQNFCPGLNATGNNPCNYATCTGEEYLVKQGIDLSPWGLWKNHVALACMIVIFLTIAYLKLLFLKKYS

CS/C(C)=N/OC(=O)N(C)SN(C)C(=O)O/N=C(\C)SC
not listed: [17]
inactive: all other assays above

CC(C)(C)c1ccc(CSc2cnn(C(C)(C)C)c(=O)c2Cl)cc1
active: [1] 2.12 µM | [2] 1.99 µM | [3] 1.49 µM | [4] 4.66 µM | [7] 9.03 µM | [8] 2.89 µM | [9] 1.72 µM | [11] 1.08 µM | [13] 6.27 µM | [14] 2.47 µM | BCL2L11 (gene 10018) 1.93 µM | [15] 12 µM | [16] 2.89 µM
inactive: [5] | [6] | [10] | [12] | [17]

C#CCOS(=O)OC1CCCCC1Oc1ccc(C(C)(C)C)cc1 (centres undefined)
active: [1] 32 µM | [2] 50 µM | [4] 50 µM | [5] 14.9 µM | [7] 23.6 µM | [8] 50 µM | [9] 35 µM | [10] 29.1 µM | [17] 30.1 µM | [14] 29.5 µM | [16] 81.7 µM
inactive: [3] | [6] | [11] | [12] | [13] | BCL2L11 (gene 10018) | [15]

COc1ccc(C(c2ccc(OC)cc2)C(Cl)(Cl)Cl)cc1
active: [5] 61.8 µM | [6] 77 µM | [7] 14.1 µM | [14] 78.4 µM | [15] 70.9 µM | [16] 86.3 µM
not listed: [11] | [17]
inactive: all other assays above

CCCCNC(=O)OCC#CI
active: [7] 50 µM | [8] 9.92 µM | [11] 9.92 µM | [17] 50 µM
inactive: all other assays above

C=CC1(C)OC(=O)N(c2cc(Cl)cc(Cl)c2)C1=O (centres undefined)
active: [4] 9.71 µM | [8] 11.1 µM
not listed: [17]
inactive: all other assays above
